In PubChem BioAssay AID1159580 (chemical genetic matrix, 2015):
Values joined by “and” are separate entries in the source; they are usually repeats but may differ in a detail not shown here. Equal values may be shown once. The campaign covered roughly 5,500 compounds. About 2,000 (36%) were called active. About 18% were inconclusive and are not listed. No stated cut-off is given here; in the data, active means normalized growth mostly below about 0.91 (no sharp cut-off); inconclusive means no clear call, values can overlap the other calls; inactive means mostly above about 0.92. The list shows a part of the results.

Experiment: chemical genetic growth profiling, strain panel (AID 1159580);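 further: tested at 20 µM; growth read once vehicle control cultures reached saturation at 30 °C; 1 = growth at the plate median or of vehicle wells; lower values mean less growth of the strain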
Details: S. cerevisiae deletion strains, growth OD

Measured: normalized growth

CCN1CCCC(OC(=O)C(c2ccccc2)c2ccccc2)C1 (stereo not drawn)
inactive: locus YAL021C, strain ccr4, active compounds read low 0.978 | locus YAL026C, strain drs2, active compounds read low 0.99 | locus YAL030W, strain snc1, active compounds read low 0.989 | locus YBL061C, strain skt5, active compounds read low 0.982 | locus YBR009C, strain hhf1, active compounds read low 0.992 | locus YBR021W, strain FUR4, active compounds read low 1.03 | locus YBR023C, strain chs3, active compounds read low 0.973 | locus YBR171W, strain sec66, active compounds read low 0.99 | locus YBR229C, strain ROT2, active compounds read low 1.01 | locus YBR231C, strain swc5, active compounds read low 0.989 | locus YBR279W, strain paf1, active compounds read low 0.998 | locus YCL011C, strain gbp2, active compounds read low 1 | locus YCL016C, strain dcc1, active compounds read low 0.973 | locus YCL029C, strain bik1, active compounds read low 1.01 | locus YCL061C, strain MRC1, active compounds read low 0.989 | locus YCL069W, strain vba3, active compounds read low 0.989 | locus YCR088W, strain abp1, active compounds read low 0.978 | locus YDL005C, strain med2, active compounds read low 0.982 | locus YDL035C, strain GPR1, active compounds read low 1.03 | locus YDL040C, strain nat1, active compounds read low 0.98 | locus YDL074C, strain BRE1, active compounds read low 1.01 | locus YDL101C, strain DUN1, active compounds read low 1.01 | locus YDL134C, strain PPH21, active compounds read low 1.02 | locus YDL185W, strain tfp1, active compounds read low 1.01 | locus YDL192W, strain arf1, active compounds read low 1.01 | locus YDR001C, strain nth1, active compounds read low 0.975 | locus YDR069C, strain doa4, active compounds read low 1 | locus YDR101C, strain arx1, active compounds read low 0.992 | locus YDR137W, strain rgp1, active compounds read low 1.01 | locus YDR159W, strain sac3, active compounds read low 0.989 | locus YDR162C, strain NBP2, active compounds read low 1.01 | locus YDR195W, strain ref2 0.963 | locus YDR297W, strain sur2, active compounds read low 0.993 | locus YDR318W, strain mcm21, active compounds read low 1.01 | locus YDR334W, strain swr1, active compounds read low 0.958 | locus YDR335W, strain msn5, active compounds read low 0.963 | locus YDR388W, active compounds read low 1.01 | locus YDR392W, strain spt3, active compounds read low 0.975 | locus YDR502C, strain sam2, active compounds read low 0.999 | locus YEL003W, strain gim4, active compounds read low 0.978 | locus YEL037C, strain rad23, active compounds read low 0.978 | locus YEL061C, strain CIN8 (second series), active compounds read low 0.999 | locus YEL061C, strain CIN8, active compounds read low 1.01 | locus YER015W, strain faa2, active compounds read low 0.974 | locus YER016W, strain bim1, active compounds read low 0.986 | locus YER110C, active compounds read low 1.01 | locus YER111C, strain swi4, active compounds read low 0.978 | locus YER155C, strain BEM2 (second series), active compounds read low 1 | locus YER155C, strain BEM2, active compounds read low 1.01 | locus YER167W, strain BCK2, active compounds read low 1.01 | locus YFR010W, strain ubp6, active compounds read low 0.99 | locus YGL078C, strain dbp3, active compounds read low 1 | locus YGL086W, strain mad1, active compounds read low 1.01 | locus YGL167C, strain pmr1, active compounds read low 0.981 | locus YGL173C, strain kem1, active compounds read low 0.982 | locus YGL227W, strain vid30, active compounds read low 0.997 | locus YGL240W, strain doc1, active compounds read low 0.994 | locus YGL248W, strain PDE1, active compounds read low 1.01 | locus YGL253W, strain hxk2, active compounds read low 0.991 | locus YGR135W, strain pre9, active compounds read low 1 | locus YGR229C, strain SMI1, active compounds read low 1.01 | locus YGR252W, strain gcn5, active compounds read low 0.998 | locus YHR013C, strain ard1, active compounds read low 0.96 | locus YHR027C, strain rpn1, active compounds read low 0.986 | locus YHR030C, strain SLT2, active compounds read low 1.01 and 0.993 | locus YHR079C, strain IRE1 (second series), active compounds read low 1.01 | locus YHR079C, strain IRE1, active compounds read low 0.978 | locus YHR094C, strain hxt1, active compounds read low 1.01 | locus YHR129C, strain ARP1, active compounds read low 1 | locus YHR142W, strain chs7, active compounds read low 0.978 | locus YHR200W, strain rpn10, active compounds read low 1 | locus YIL066C, strain RNR3, active compounds read low 1.01 | locus YIL073C, strain SPO22, active compounds read low 1.08 | locus YIL125W, strain kgd1, active compounds read low 1 | locus YIR030C, strain dcg1, active compounds read low 1.01 | locus YJL092W, strain hpr5, active compounds read low 0.973 | locus YJL095W, strain BCK1 (second series), active compounds read low 0.994 | locus YJL095W, strain BCK1, active compounds read low 0.987 and 0.977 | locus YJL115W, strain asf1, active compounds read low 0.977 | locus YJL129C, strain trk1, active compounds read low 0.964 | locus YJL134W, strain LCB3, active compounds read low 1.01 | locus YJL154C, strain vps35, active compounds read low 0.976 | locus YJL164C, strain tpk1, active compounds read low 1 | locus YJL166W, strain qcr8, active compounds read low 0.982 | locus YJL168C, strain set2, active compounds read low 1.01 | locus YJL187C, strain SWE1 (second series), active compounds read low 1 | locus YJR043C, strain POL32, active compounds read low 1.04 | locus YJR066W, strain TOR1, active compounds read low 0.955
